molecular target: Solute carrier family 2, facilitated glucose transporter member 1 (Homo sapiens) (UniProt P11166); test: ST_JUDE_LEISH: Cytotoxicity at 2uM final concentration against transgenic Leishmania Mexicana promastigotes LmGLUT1 that are glucose transport deficient and complemented with the human glucose transporter GLUT1. Activity is measured by DNA content using SYBR green in vitro; assay type: functional
Sequence (P11166 whole entry): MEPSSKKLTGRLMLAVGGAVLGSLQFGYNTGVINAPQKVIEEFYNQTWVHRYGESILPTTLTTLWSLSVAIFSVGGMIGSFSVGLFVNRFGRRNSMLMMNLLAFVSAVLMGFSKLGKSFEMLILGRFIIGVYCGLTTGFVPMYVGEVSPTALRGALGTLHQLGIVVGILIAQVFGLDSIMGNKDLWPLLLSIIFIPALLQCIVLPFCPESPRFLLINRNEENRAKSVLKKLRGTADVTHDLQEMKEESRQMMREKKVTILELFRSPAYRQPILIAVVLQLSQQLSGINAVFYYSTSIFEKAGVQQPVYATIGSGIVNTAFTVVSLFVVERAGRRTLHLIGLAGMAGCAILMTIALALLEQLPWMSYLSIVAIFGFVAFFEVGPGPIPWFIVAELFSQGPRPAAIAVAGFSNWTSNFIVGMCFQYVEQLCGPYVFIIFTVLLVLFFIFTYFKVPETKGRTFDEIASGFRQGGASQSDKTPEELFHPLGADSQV

SMILES	inhibition [%]
O=C(c1ccc(O)c(-c2cc(Cl)cc(Cl)c2)c1)N(CCO)CCO	2.23
CCCc1cc(=O)oc2cc(OC)c(C(=O)CC(C)C)c(OC)c12	0.58
COc1ccc(C2C(C(=O)OC3CCCCC3)=C(C)NC3=C2C(=O)CCC3)cc1Br (stereo not given)	0.38
c1cc(-c2ccc(CNCCc3ccncc3)cc2)cc(-c2nc3ccccc3[nH]2)c1	1.85
O=C(n1c(-c2cc3ccccc3n2C(=O)C(F)(F)F)cc2ccccc21)C(F)(F)F	4.6
CCOc1cc(Br)c(C(C)NC(=O)c2cccc(OC)c2)cc1OCC (stereo not given)	0.82
CC(=O)CCc1ccc(OCCN(Cc2ccccc2C(F)(F)F)c2ccc(C#N)c(C(F)(F)F)c2)cc1	3.66
Cc1nc(-c2nc(NCCc3cnccn3)ncc2-c2ccsc2)sc1C	0.04
COCc1ccc(CN2CCC(C(=O)Nc3ccc(-c4nc5ccccc5[nH]4)cc3)CC2)o1	7.66
Cc1ccc(Oc2cnn(C)c(=O)c2Nc2cccc(C(=O)NCCc3ccccn3)c2)c(C)c1	4.16
CC(=O)Oc1cc(OCc2ccccc2)c(OC(C)=O)c(OCc2ccccc2)c1	6.3
O=C(Nc1ccc(-c2nc3ccccc3[nH]2)cc1)c1cccc(S(=O)(=O)N2CCCC2)c1	6.3
Cc1cc(Nc2cccc(Cl)c2)nc2ccc(NC(=O)c3ccc(=O)[nH]c3)cc12	2.59
COc1ccccc1N1CCN(CCCCNC(=O)c2ccc(NC(=O)c3cc4ccccc4o3)cc2)CC1	1.4
Cc1cc(N2CCC(NS(=O)(=O)c3cccc4cccnc34)CC2)nc(Nc2cccc(C#N)c2)n1	51.5
Cn1c(-c2ccccc2)cc2c3c(=O)cc(C(F)(F)F)[nH]c3ccc21	13.8
COc1ccc(Br)cc1/C=C/C(=O)Nc1ccc2c(c1)CCCN(C)C2	0.84
OC1CCCN(Cc2cccc(-c3ccc(-c4nc5cc(F)ccc5[nH]4)cc3)c2)C1 (stereo not given)	4.24
COc1ccc(NC(=O)Nc2ccc(-c3cccc(-c4nc5cccc(C)c5[nH]4)c3)cc2)cc1	-1.37
c1ccc(Oc2ccc(Nc3nncc4ccccc34)cc2)cc1	1.62
CCCN(CCC)S(=O)(=O)c1ccc(C(=O)Nc2nc3ccc(-c4cc(=O)[nH]c(Nc5ccccc5Cl)n4)cc3[nH]2)cc1	4.09
COc1ccc(CC(=O)Nc2ccc(Nc3nc(C)cc(N(C)C)n3)cc2)cc1	10.3
CCc1nc(N)nc(N)c1-c1ccc(F)c(F)c1	3
O=C(C(=O)c1ccc(Nc2ccnc3cc(-c4ccccn4)ccc23)cc1)c1ccccc1	-1.32
COc1ccc(-c2nc(NC(=O)Cc3ccc4c(c3)OCCO4)sc2C)cc1	3.71

molecular target: Hexose transporter 1 (Plasmodium falciparum) (UniProt O97467); test: ST_JUDE_LEISH: Cytotoxicity at 2uM final concentration against transgenic Leishmania Mexicana promastigotes LmPfHT that are glucose transport deficient and complemented with the Plasmodium falciparum hexose transporter. Activity is measured by DNA content using SYBR green in vitro; assay type: functional

SMILES	inhibition [%]
CN1CCCN(Cc2cccc(-c3cccc(NS(=O)(=O)c4cccc5cccnc45)c3)c2)CC1	10.8
c1cc(-c2cc3ccc(C4=NCCN4)cc3[nH]2)ccc1C1=NCCN1	2.57
OC(CNCCCc1ccccc1)c1cc(OCc2ccccc2)cc(OCc2ccccc2)c1 (stereo not given)	2.05
Cc1nc2ccccc2n1C1CC2CCC(C1)N2CCCC1(c2ccccc2)CCN(C(=O)OCc2ccccc2)CC1 (stereo not given)	0.85
CC1CCCC(Nc2noc(-c3sccc3Br)n2)C1 (stereo not given)	0.6
CN(C)c1ccc(-c2ccc(C(=O)NC3CCN(Cc4ccc5c(c4)OCCO5)CC3)s2)cc1	6.3
COc1cc2nc(NCCc3ccccc3)nc(NCc3nccs3)c2cc1OC	2.47
N=C1N=C(N)NCN1OCc1ccc(Cl)c(Cl)c1	1.71
COc1cc2c(cc1O)[C@@H]1[C@H](O)[C@@H](O)C=C3CCN(C2)[C@H]31	3.79
CS(=O)(=O)c1cccc(-c2cnc3[nH]cc(-c4ccc(CCC(=O)O)cc4)c3c2)c1	1.38
COc1ccc(-c2cccc(NC(=O)c3cccc(F)c3)c2)cc1CN1CCCN(C)CC1	1.16
CN1CCN(CCCN(Cc2ccc(-c3ccc(CNC4CCCC4)cc3)cc2)C(=O)CCC2CCCC2)CC1	79.8
CC(=O)Oc1c(C2CCN(CCCCNC(=O)c3ccc(NC(=O)c4ccc(Cl)cc4)cc3)CC2)ccc2c1CCCC2	6.32
CN(C(=O)C(C)(C)Oc1ccc(Cl)cc1)C1CCN(CCCCCNC(=O)/C=C/c2ccc(Cl)c(Cl)c2)CC1	2.76
COc1cc(-c2nc(-c3ccncc3)c(-c3ccc4c(c3)CCC4=NO)[nH]2)ccc1OCCN1CCCCC1	1.57
O=C(c1ccc(O)c(-c2cc(Cl)cc(Cl)c2)c1)N(CCO)CCO	1.98
CCCc1cc(=O)oc2cc(OC)c(C(=O)CC(C)C)c(OC)c12	3.76
COc1ccc(C2C(C(=O)OC3CCCCC3)=C(C)NC3=C2C(=O)CCC3)cc1Br (stereo not given)	-0.1
c1cc(-c2ccc(CNCCc3ccncc3)cc2)cc(-c2nc3ccccc3[nH]2)c1	0.82
O=C(n1c(-c2cc3ccccc3n2C(=O)C(F)(F)F)cc2ccccc21)C(F)(F)F	1.94

SMILES	inhibition [%]
CCOc1cc(Br)c(C(C)NC(=O)c2cccc(OC)c2)cc1OCC (stereo not given)	0.03
CC(=O)CCc1ccc(OCCN(Cc2ccccc2C(F)(F)F)c2ccc(C#N)c(C(F)(F)F)c2)cc1	4.24
Cc1nc(-c2nc(NCCc3cnccn3)ncc2-c2ccsc2)sc1C	0.59
COCc1ccc(CN2CCC(C(=O)Nc3ccc(-c4nc5ccccc5[nH]4)cc3)CC2)o1	5.18
Cc1ccc(Oc2cnn(C)c(=O)c2Nc2cccc(C(=O)NCCc3ccccn3)c2)c(C)c1	4.25
CC(=O)Oc1cc(OCc2ccccc2)c(OC(C)=O)c(OCc2ccccc2)c1	5.31
O=C(Nc1ccc(-c2nc3ccccc3[nH]2)cc1)c1cccc(S(=O)(=O)N2CCCC2)c1	2.8
Cc1cc(Nc2cccc(Cl)c2)nc2ccc(NC(=O)c3ccc(=O)[nH]c3)cc12	3.49
COc1ccccc1N1CCN(CCCCNC(=O)c2ccc(NC(=O)c3cc4ccccc4o3)cc2)CC1	1.36
Cc1cc(N2CCC(NS(=O)(=O)c3cccc4cccnc34)CC2)nc(Nc2cccc(C#N)c2)n1	54.4
Cn1c(-c2ccccc2)cc2c3c(=O)cc(C(F)(F)F)[nH]c3ccc21	13.1
COc1ccc(Br)cc1/C=C/C(=O)Nc1ccc2c(c1)CCCN(C)C2	3.78
OC1CCCN(Cc2cccc(-c3ccc(-c4nc5cc(F)ccc5[nH]4)cc3)c2)C1 (stereo not given)	3.92
COc1ccc(NC(=O)Nc2ccc(-c3cccc(-c4nc5cccc(C)c5[nH]4)c3)cc2)cc1	-1.2
c1ccc(Oc2ccc(Nc3nncc4ccccc34)cc2)cc1	0.25
CCCN(CCC)S(=O)(=O)c1ccc(C(=O)Nc2nc3ccc(-c4cc(=O)[nH]c(Nc5ccccc5Cl)n4)cc3[nH]2)cc1	5.1
COc1ccc(CC(=O)Nc2ccc(Nc3nc(C)cc(N(C)C)n3)cc2)cc1	17.7
CCc1nc(N)nc(N)c1-c1ccc(F)c(F)c1	5.22
O=C(C(=O)c1ccc(Nc2ccnc3cc(-c4ccccn4)ccc23)cc1)c1ccccc1	-0.47
COc1ccc(-c2nc(NC(=O)Cc3ccc4c(c3)OCCO4)sc2C)cc1	4.52
